PubChem BioAssay (Tox21)
A number with no mark means an inactive call. Inconclusive results are not listed. The source made the active and inactive calls. The call rests on the fitted dose curve.

What follows are molecules tested against Acetylcholinesterase (Homo sapiens) (UniProt P22303) (assay: Acetylcholinesterase (AChE) small molecule antagonists: enzyme-based qHTS assay (AID 1347397; further: nearly all actives have a fitted effect of over 55% in size)). Details: Potency: AChE enzyme activity inhibition; series mostly up to 115 µM; activity change, negative = inhibition: at the top concentration.
Chain of Acetylcholinesterase (Homo sapiens) (P22303 whole entry, looked up): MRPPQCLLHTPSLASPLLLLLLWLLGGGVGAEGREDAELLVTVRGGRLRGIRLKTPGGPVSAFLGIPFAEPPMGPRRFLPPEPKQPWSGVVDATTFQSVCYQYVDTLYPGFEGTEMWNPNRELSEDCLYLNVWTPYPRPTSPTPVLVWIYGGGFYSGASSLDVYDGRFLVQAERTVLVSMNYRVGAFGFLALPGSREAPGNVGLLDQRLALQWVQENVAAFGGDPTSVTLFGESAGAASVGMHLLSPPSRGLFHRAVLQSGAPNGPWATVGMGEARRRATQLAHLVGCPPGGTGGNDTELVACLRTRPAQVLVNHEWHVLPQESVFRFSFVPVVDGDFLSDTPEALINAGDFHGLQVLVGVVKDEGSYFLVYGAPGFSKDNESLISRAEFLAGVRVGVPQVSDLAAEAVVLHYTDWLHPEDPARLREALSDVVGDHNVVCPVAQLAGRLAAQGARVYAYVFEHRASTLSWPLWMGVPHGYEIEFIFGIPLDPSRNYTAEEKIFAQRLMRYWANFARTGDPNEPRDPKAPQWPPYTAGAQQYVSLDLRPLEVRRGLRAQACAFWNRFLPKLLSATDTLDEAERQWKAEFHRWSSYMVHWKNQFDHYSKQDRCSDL
Procedure, shortened: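 First, recombinant human AChE (50 mU/mL as dispensed) received test compound or DMSO. Second, plates stood 30 min at room temperature. Third, DTNB and acetylthiocholine were added, followed by 10 min at room temperature and colorimetric detection.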
On the % scale 0 is the no-effect control and ±100 the full control effect.

Going from O=c1[nH]c(Cl)c(Cl)cc1Cl to O=[N+]([O-])c1cc(C(F)(F)F)c(Cl)c([N+](=O)[O-])c1Nc1ncc(C(F)(F)F)cc1Cl, the “activity change, negative = inhibition” value rises from -0.24% to 0.723%.

Going from CCC(C)Nc1c([N+](=O)[O-])cc(C(C)(C)C)cc1[N+](=O)[O-] (configuration not stated) to CCCCC(CC)COC(=O)c1ccccc1C(=O)OCC(CC)CCCC (configuration not stated), the “activity change, negative = inhibition” value falls from -0.455% to -11%.

Going from C=CC(=O)[O][Sn]([CH2]CCC)([CH2]CCC)[CH2]CCC to CCCN, the “activity change, negative = inhibition” value rises from -1.94% to 0.67%.

First: N#CCCl
Second: C=CCBr
The “activity change, negative = inhibition” value of the first is lower: -0.951% for the first, 1.91% for the second.

Going from CC1CN1 (configuration not stated) to CSSC, the “activity change, negative = inhibition” value falls from 2.04% to 0.209%.

Compared with OCC(Br)CBr (configuration not stated), BrCCCBr is lower in “activity change, negative = inhibition” value: 2.6% for the first, 1.36% for the second.

First: c1csc(-c2ccc(-c3cccs3)s2)c1
Second: CCC1COC(Cn2cncn2)(c2ccc(Cl)cc2Cl)O1 (configuration not stated)
The “activity change, negative = inhibition” value of the first is higher: 0.986% for the first, -0.326% for the second.

Going from CCN(CC)CCN1C(=O)CN=C(c2ccccc2F)c2cc(Cl)ccc21 to CCN(CC)Cc1nccn1-c1ccc([N+](=O)[O-])cc1C(=O)c1ccccc1Cl, the “activity change, negative = inhibition” value rises from 0.803% [at 53 µM] to 0.993% [at 53 µM].

Compared with CN1C(=O)[C@@H](NC(=O)c2cc3ccccc3[nH]2)N=C(c2ccccc2)c2ccccc21, Clc1cc(Cl)c(-c2cc(Cl)c(Cl)cc2Cl)cc1Cl is lower in “activity change, negative = inhibition” value: 1.28% [at 53 µM] for the first, 0.679% [at 53 µM] for the second.

With c1ccc(N=NNc2ccccc2)cc1 the Potency was “inactive”.

The molecules below were run against Acetylcholinesterase (Homo sapiens) (UniProt P22303) (assay: Acetylcholinesterase (AChE) small molecule antagonists: fluorescence cell-based qHTS assay (AID 1347398; further: nearly all actives have a fitted effect of over 50% in size; further: potency means the concentration at half of the fitted maximal effect)). Details: SH-SY5Y cells; Potency: AChE activity; series mostly up to 115 µM; activity change, negative = inhibition: at the top concentration.
Procedure, shortened: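 Homogeneous quantitative HTS format. SH-SY5Y cells seeded at 2,000 per well settle overnight at 37 C. Compound pretreatment runs 30 min (37 C, 5% CO2); substrate/probe mix then reacts 40 min at RT before reading 490/520 nm.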

First: CCOP(=S)(NC(C)C)Oc1ccccc1C(=O)OC(C)C (configuration not stated)
Second: CCCCC(CC)COC(=O)c1ccccc1C(=O)OCC(CC)CCCC (configuration not stated)
The “activity change, negative = inhibition” value of the first is lower: -9.06% for the first, 0% for the second.

Going from COc1nc(C)nc(NC(=O)NS(=O)(=O)c2ccccc2Cl)n1 to COC(=O)c1ccccc1S(=O)(=O)NC(=O)Nc1nc(C)nc(OC)n1, the “activity change, negative = inhibition” value falls from 0.474% to 0.0521%.

Compared with CO/N=C(\C(=O)OC)c1ccccc1CO/N=C(\C)c1cccc(C(F)(F)F)c1, CC(C)=CC1C(C(=O)OC(C#N)c2cccc(Oc3ccccc3)c2)C1(C)C (configuration not stated) is lower in “activity change, negative = inhibition” value: 3.31% for the first, -1.11% for the second.

First: Cc1cnc2c(C(=O)O)c(Cl)ccc2c1
Second: Oc1ccc(Cl)c(Cl)c1
The “activity change, negative = inhibition” value of the first is lower: 0.415% for the first, 0.693% for the second.

Going from [O]=[Cr][O][Cr]=[O] to CNC(=O)CSP(=O)(OC)OC, the “activity change, negative = inhibition” value falls from -0.896% to -15.3%.

Compared with CCNS(=O)(=O)C(F)(F)C(F)(F)C(F)(F)C(F)(F)C(F)(F)C(F)(F)C(F)(F)C(F)(F)F, O=[N+]([O-])c1cc(C(F)(F)F)c(Cl)c([N+](=O)[O-])c1Nc1ncc(C(F)(F)F)cc1Cl is lower in “activity change, negative = inhibition” value: 4.25% for the first, 1.41% for the second.

First: ClC1(Cl)C2(Cl)C3(Cl)C4(Cl)C(Cl)(Cl)C5(Cl)C3(Cl)C1(Cl)C5(Cl)C24Cl (configuration not stated)
Second: Oc1cc(Cl)c(Cl)c(Cl)c1Cl
The “activity change, negative = inhibition” value of the first is higher: 2.81% for the first, -20.1% for the second.

First: CN/C(=N\[N+](=O)[O-])NCc1cnc(Cl)s1
Second: CCC(C)Nc1c([N+](=O)[O-])cc(C(C)(C)C)cc1[N+](=O)[O-] (configuration not stated)
The “activity change, negative = inhibition” value of the first is lower: -0.933% for the first, 6.58% for the second.

Compared with CCc1cccc(C)c1N(C(=O)CCl)[C@@H](C)COC, CC(=O)C(Cl)C(=O)N(C)C (configuration not stated) is higher in “activity change, negative = inhibition” value: -24.8% for the first, 3.01% for the second.

First: CCC(C)Br (configuration not stated)
Second: OCC(Br)CBr (configuration not stated)
The “activity change, negative = inhibition” value of the first is lower: -1.18% for the first, 0.801% for the second.

Compared with COc1cnc(OC)n2nc(NS(=O)(=O)c3c(OCC(F)F)cccc3C(F)(F)F)nc12, CCC1COC(Cn2cncn2)(c2ccc(Cl)cc2Cl)O1 (configuration not stated) is lower in “activity change, negative = inhibition” value: 0.337% for the first, -12.1% for the second.

Compared with O=c1[nH]c(Cl)c(Cl)cc1Cl, c1csc(-c2ccc(-c3cccs3)s2)c1 is higher in “activity change, negative = inhibition” value: 0.303% for the first, 0.909% for the second.

Compared with C=CC(=O)[O][Sn]([CH2]CCC)([CH2]CCC)[CH2]CCC, CCCN is lower in “activity change, negative = inhibition” value: 7.97% for the first, 0.883% for the second.

First: N#CCCl
Second: C=CCBr
The “activity change, negative = inhibition” value of the first is higher: 7.35% for the first, 3.79% for the second.

Going from CC1CN1 (configuration not stated) to CSSC, the “activity change, negative = inhibition” value rises from -2.07% to 2.77%.

For BrCCCBr, the “activity change, negative = inhibition” value was 8.77%.

CNC(=O)Oc1cc(C)cc(C(C)C)c1 was tested, and the Potency was 178 nM (active).
In the case of c1ccc(N=NNc2ccccc2)cc1, the Potency is reported as “inactive”.

Compared with CC(C)c1c(CN(C)C(C)Cc2ccccc2)n(C)n(-c2ccccc2)c1=O (configuration not stated), CN1C(=O)[C@@H](NC(=O)c2cc3ccccc3[nH]2)N=C(c2ccccc2)c2ccccc21 is higher in “activity change, negative = inhibition” value: -4.83% [at 53.7 µM] for the first, 12% [at 53.7 µM] for the second.

Going from CN1C2CCC(C)(C)C1CC(OC(=O)C(O)(c1cccs1)c1cccs1)C2 (configuration not stated) to CCN(CC)CCN1C(=O)CN=C(c2ccccc2F)c2cc(Cl)ccc21, the “activity change, negative = inhibition” value rises from -6.85% [at 53.7 µM] to -3.96% [at 53.7 µM].

First: CCN(CC)Cc1nccn1-c1ccc([N+](=O)[O-])cc1C(=O)c1ccccc1Cl
Second: Clc1cc(Cl)c(-c2cc(Cl)c(Cl)cc2Cl)cc1Cl
The “activity change, negative = inhibition” value of the first is lower: -9.91% [at 53.7 µM] for the first, 6.11% [at 53.7 µM] for the second.

Each molecule was assayed against Acetylcholinesterase (Homo sapiens) (UniProt P22303) (assay: Acetylcholinesterase (AChE) small molecule antagonists: enzyme-based qHTS assay with human liver microsomes (AID 1347399; further: nearly all actives have a fitted effect of over 60% in size; further: potency means the concentration at half of the fitted maximal effect)). Details: Potency: qHTS inhibition; series mostly up to 115 µM; activity change, negative = inhibition: at the top concentration.
Procedure, shortened: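 Recombinant human AChE (50 mU/mL in the enzyme mix) and human liver microsomes (0.25 mg/mL final) were preincubated with compound and NADPH (0.25 mg/mL final) for 30 min at 37 C. Acetylthiocholine/DTNB was then added; thiocholine was read colorimetrically after 10 min at room temperature.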

Going from CCOP(=S)(NC(C)C)Oc1ccccc1C(=O)OC(C)C (configuration not stated) to CCCCC(CC)COC(=O)c1ccccc1C(=O)OCC(CC)CCCC (configuration not stated), the “activity change, negative = inhibition” value rises from -2.9% to 1.34%.

First: COc1nc(C)nc(NC(=O)NS(=O)(=O)c2ccccc2Cl)n1
Second: COC(=O)c1ccccc1S(=O)(=O)NC(=O)Nc1nc(C)nc(OC)n1
The “activity change, negative = inhibition” value of the first is lower: -1.89% for the first, -0.0625% for the second.

First: CO/N=C(\C(=O)OC)c1ccccc1CO/N=C(\C)c1cccc(C(F)(F)F)c1
Second: CC(C)=CC1C(C(=O)OC(C#N)c2cccc(Oc3ccccc3)c2)C1(C)C (configuration not stated)
The “activity change, negative = inhibition” value of the first is higher: -0.591% for the first, -3.81% for the second.

First: Cc1cnc2c(C(=O)O)c(Cl)ccc2c1
Second: Oc1ccc(Cl)c(Cl)c1
The “activity change, negative = inhibition” value of the first is higher: 0.135% for the first, -1.03% for the second.

Going from [O]=[Cr][O][Cr]=[O] to CNC(=O)CSP(=O)(OC)OC, the “activity change, negative = inhibition” value rises from -2.71% to -0.623%.

Going from CCNS(=O)(=O)C(F)(F)C(F)(F)C(F)(F)C(F)(F)C(F)(F)C(F)(F)C(F)(F)C(F)(F)F to O=[N+]([O-])c1cc(C(F)(F)F)c(Cl)c([N+](=O)[O-])c1Nc1ncc(C(F)(F)F)cc1Cl, the “activity change, negative = inhibition” value rises from -4.03% to 0.304%.

Compared with ClC1(Cl)C2(Cl)C3(Cl)C4(Cl)C(Cl)(Cl)C5(Cl)C3(Cl)C1(Cl)C5(Cl)C24Cl (configuration not stated), Oc1cc(Cl)c(Cl)c(Cl)c1Cl is lower in “activity change, negative = inhibition” value: 1.2% for the first, -0.171% for the second.

First: CN/C(=N\[N+](=O)[O-])NCc1cnc(Cl)s1
Second: CCC(C)Nc1c([N+](=O)[O-])cc(C(C)(C)C)cc1[N+](=O)[O-] (configuration not stated)
The “activity change, negative = inhibition” value of the first is lower: 0.0912% for the first, 3.08% for the second.

Going from CCc1cccc(C)c1N(C(=O)CCl)[C@@H](C)COC to CC(=O)C(Cl)C(=O)N(C)C (configuration not stated), the “activity change, negative = inhibition” value falls from -2.98% to -8.58%.

Compared with CCC(C)Br (configuration not stated), OCC(Br)CBr (configuration not stated) is higher in “activity change, negative = inhibition” value: -0.645% for the first, 0.0214% for the second.

First: COc1cnc(OC)n2nc(NS(=O)(=O)c3c(OCC(F)F)cccc3C(F)(F)F)nc12
Second: CCC1COC(Cn2cncn2)(c2ccc(Cl)cc2Cl)O1 (configuration not stated)
The “activity change, negative = inhibition” value of the first is lower: -1.24% for the first, 0% for the second.

Compared with O=c1[nH]c(Cl)c(Cl)cc1Cl, c1csc(-c2ccc(-c3cccs3)s2)c1 is higher in “activity change, negative = inhibition” value: -1.53% for the first, 2.94% for the second.

First: C=CC(=O)[O][Sn]([CH2]CCC)([CH2]CCC)[CH2]CCC
Second: CCCN
The “activity change, negative = inhibition” value of the first is higher: 0.464% for the first, 0.171% for the second.

First: N#CCCl
Second: C=CCBr
The “activity change, negative = inhibition” value of the first is higher: -1.18% for the first, -3.25% for the second.

Compared with CC1CN1 (configuration not stated), CSSC is lower in “activity change, negative = inhibition” value: 0.641% for the first, -0.849% for the second.

In the case of BrCCCBr, the “activity change, negative = inhibition” value is reported as 2.84%.

With CNC(=O)Oc1cc(C)cc(C(C)C)c1 the Potency was 5030 nM (active).
c1ccc(N=NNc2ccccc2)cc1 was tested, and the Potency was “inactive”.

First: CC(C)c1c(CN(C)C(C)Cc2ccccc2)n(C)n(-c2ccccc2)c1=O (configuration not stated)
Second: CN1C(=O)[C@@H](NC(=O)c2cc3ccccc3[nH]2)N=C(c2ccccc2)c2ccccc21
The “activity change, negative = inhibition” value of the first is lower: -0.084% [at 53 µM] for the first, 8.06% [at 53 µM] for the second.

Compared with CN1C2CCC(C)(C)C1CC(OC(=O)C(O)(c1cccs1)c1cccs1)C2 (configuration not stated), CCN(CC)CCN1C(=O)CN=C(c2ccccc2F)c2cc(Cl)ccc21 is lower in “activity change, negative = inhibition” value: 1.34% [at 53 µM] for the first, -1.58% [at 53 µM] for the second.

Going from CCN(CC)Cc1nccn1-c1ccc([N+](=O)[O-])cc1C(=O)c1ccccc1Cl to Clc1cc(Cl)c(-c2cc(Cl)c(Cl)cc2Cl)cc1Cl, the “activity change, negative = inhibition” value rises from -3.41% [at 53 µM] to -0.734% [at 53 µM].
